What was measured:
Assay in all cases: DAPPL (digital affinity profiling via proximity ligation, sequencing); 10 mM Tris-HCl pH 7.5, 50 mM NaCl, 1 mM DTT, 4% glycerol, room temperature, 30 min; GST-TFs on glutathione beads, 16-mer random dsDNA library, 0.1% formaldehyde crosslink after washing; high values mean tight binding
Conditions in all cases: protein: recombinant; tags: N-terminal GST; dsDNA, one strand shown
FLI1 = biological target: T1, FLI1 (Homo sapiens, UniProt Q01543 1-452)
T1 sequence: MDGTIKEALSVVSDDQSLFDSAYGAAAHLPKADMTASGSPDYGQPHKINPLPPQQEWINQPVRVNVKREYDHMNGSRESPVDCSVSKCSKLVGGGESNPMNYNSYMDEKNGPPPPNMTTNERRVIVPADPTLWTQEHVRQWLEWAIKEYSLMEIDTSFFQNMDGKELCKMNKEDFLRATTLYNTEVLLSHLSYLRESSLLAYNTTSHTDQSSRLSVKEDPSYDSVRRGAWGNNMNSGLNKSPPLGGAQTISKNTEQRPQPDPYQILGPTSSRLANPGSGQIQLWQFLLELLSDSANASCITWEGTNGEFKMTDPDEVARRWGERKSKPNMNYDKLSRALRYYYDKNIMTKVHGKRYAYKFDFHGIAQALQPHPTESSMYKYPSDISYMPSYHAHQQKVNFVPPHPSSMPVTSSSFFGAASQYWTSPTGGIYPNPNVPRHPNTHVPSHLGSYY
Method in brief: (§1)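 Sequencing on an Illumina NextSeq500 followed washing, crosslinking with 0.1% formaldehyde, proximity ligation (BsaI/T4 ligase, 1 h, 37 °C) and PCR amplification of pools that had been incubated for 30 min at room temperature with 200 nmole of a random double-stranded 16-mer DNA library in Tris/NaCl/DTT/glycerol buffer. Each pool held DNA-barcoded human transcription factors, expressed in yeast as GST fusions and captured on glutathione beads, plus a tag-only sample. Binding signal is a hexamer's read frequency for a factor divided by its frequency in the tag-only sample.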

ELK1 = biological target: T2, ELK1 (Homo sapiens, UniProt P19419 1-428)
T2 sequence: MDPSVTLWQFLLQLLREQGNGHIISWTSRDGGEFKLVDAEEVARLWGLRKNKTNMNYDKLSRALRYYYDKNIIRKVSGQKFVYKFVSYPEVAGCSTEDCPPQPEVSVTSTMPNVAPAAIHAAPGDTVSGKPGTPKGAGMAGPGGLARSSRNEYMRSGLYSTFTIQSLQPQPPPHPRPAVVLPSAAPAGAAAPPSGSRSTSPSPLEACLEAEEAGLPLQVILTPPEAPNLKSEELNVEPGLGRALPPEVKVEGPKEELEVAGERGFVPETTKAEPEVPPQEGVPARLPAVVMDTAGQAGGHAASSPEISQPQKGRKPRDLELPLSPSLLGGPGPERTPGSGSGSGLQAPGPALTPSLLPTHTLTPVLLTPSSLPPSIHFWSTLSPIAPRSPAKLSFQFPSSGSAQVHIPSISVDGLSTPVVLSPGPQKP
Method in brief: as §1

GABPA = biological target: T3, GABPA (Homo sapiens, UniProt Q06546 1-454)
T3 sequence: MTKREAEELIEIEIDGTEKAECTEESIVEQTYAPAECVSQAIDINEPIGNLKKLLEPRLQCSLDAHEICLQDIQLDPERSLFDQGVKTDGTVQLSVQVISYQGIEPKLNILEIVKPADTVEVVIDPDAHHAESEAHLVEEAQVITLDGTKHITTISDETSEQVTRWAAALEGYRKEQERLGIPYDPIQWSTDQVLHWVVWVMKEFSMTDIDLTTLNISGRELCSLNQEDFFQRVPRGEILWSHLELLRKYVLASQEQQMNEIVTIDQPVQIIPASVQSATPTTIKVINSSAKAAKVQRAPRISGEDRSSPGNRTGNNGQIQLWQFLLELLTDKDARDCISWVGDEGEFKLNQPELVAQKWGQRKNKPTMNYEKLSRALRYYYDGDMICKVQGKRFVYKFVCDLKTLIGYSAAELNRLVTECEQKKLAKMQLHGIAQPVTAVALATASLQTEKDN
Method in brief: as §1

ERG = biological target: T4, ERG (Homo sapiens, UniProt P11308 1-479)
T4 sequence: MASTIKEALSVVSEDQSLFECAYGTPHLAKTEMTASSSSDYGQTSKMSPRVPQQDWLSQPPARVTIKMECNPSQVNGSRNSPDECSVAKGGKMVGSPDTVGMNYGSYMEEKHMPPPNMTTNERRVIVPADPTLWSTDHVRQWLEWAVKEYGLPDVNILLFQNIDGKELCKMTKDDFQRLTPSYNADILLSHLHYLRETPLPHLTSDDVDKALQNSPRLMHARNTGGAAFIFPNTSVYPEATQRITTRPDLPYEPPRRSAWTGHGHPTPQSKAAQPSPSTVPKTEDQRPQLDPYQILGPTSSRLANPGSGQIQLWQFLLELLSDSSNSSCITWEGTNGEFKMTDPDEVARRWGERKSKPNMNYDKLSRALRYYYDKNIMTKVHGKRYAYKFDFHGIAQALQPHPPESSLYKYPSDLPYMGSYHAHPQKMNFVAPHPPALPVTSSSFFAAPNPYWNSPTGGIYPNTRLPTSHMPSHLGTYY
Method in brief: as §1

ELF1 = ELF1 (Homo sapiens, UniProt P32519 1-619)
Chain of ELF1 (P32519 whole entry): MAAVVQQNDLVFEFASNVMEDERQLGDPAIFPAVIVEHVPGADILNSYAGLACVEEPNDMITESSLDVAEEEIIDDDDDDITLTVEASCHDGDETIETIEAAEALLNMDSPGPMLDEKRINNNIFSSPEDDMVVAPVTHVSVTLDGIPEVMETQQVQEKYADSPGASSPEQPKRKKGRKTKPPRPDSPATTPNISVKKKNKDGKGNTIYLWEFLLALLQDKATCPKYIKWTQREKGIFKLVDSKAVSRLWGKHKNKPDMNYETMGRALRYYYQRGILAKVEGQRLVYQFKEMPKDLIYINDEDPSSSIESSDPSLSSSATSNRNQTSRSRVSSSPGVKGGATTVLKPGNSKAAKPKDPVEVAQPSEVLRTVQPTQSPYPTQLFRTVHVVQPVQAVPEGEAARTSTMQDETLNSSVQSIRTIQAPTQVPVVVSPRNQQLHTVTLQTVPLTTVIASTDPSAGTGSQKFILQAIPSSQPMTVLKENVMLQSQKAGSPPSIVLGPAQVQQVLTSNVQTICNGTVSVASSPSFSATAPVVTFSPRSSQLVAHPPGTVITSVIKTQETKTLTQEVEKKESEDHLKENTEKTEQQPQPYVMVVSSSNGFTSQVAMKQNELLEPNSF
Method in brief: as §1

EHF = biological target: T5, EHF (Homo sapiens, UniProt Q9NZC4 1-300)
T5 sequence: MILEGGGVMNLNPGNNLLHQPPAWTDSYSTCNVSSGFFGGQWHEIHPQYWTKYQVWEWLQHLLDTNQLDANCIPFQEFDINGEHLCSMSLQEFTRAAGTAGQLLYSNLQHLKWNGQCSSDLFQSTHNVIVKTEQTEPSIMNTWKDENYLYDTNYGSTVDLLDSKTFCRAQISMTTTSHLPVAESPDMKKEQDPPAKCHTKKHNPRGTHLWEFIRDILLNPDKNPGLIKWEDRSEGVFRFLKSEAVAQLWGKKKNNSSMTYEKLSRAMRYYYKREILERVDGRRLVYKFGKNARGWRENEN
Method in brief: as §1

SPI1 = SPI1 (Homo sapiens, UniProt P17947 1-270)
Method in brief: as §1

SPIB = SPIB (Homo sapiens, UniProt Q01892 1-262)
Chain of SPIB (Q01892 whole entry): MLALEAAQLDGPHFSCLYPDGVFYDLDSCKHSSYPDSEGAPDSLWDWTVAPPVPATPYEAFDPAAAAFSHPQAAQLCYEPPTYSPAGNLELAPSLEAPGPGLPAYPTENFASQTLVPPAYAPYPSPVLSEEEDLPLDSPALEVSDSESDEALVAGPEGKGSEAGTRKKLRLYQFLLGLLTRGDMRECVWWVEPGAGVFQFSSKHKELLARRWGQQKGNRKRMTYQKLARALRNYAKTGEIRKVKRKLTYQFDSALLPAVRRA
Method in brief: as §1

ELK3 = biological target: T6, ELK3 (Homo sapiens, UniProt P41970 1-407)
T6 sequence: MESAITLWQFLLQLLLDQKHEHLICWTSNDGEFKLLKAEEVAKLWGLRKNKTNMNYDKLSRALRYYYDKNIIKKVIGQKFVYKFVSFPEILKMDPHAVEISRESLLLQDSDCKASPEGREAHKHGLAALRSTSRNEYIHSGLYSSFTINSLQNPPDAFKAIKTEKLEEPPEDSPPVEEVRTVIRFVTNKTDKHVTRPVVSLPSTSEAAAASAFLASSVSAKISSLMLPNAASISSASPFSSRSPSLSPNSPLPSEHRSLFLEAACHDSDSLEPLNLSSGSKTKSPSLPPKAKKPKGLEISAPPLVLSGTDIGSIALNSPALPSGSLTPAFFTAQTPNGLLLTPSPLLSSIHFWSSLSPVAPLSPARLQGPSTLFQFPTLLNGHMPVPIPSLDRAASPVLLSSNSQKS
Method in brief: as §1

FEV = biological target: T7, FEV (Homo sapiens, UniProt Q99581 1-238)
T7 sequence: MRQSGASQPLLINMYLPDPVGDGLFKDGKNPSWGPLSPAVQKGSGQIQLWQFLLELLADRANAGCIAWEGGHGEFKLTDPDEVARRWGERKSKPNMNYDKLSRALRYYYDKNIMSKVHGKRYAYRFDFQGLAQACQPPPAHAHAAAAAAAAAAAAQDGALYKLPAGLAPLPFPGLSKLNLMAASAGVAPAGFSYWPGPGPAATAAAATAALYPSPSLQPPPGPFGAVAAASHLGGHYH
Method in brief: as §1

ETV5 = ETV5 (Homo sapiens, UniProt P41161 1-510)
Chain of ETV5 (P41161 whole entry): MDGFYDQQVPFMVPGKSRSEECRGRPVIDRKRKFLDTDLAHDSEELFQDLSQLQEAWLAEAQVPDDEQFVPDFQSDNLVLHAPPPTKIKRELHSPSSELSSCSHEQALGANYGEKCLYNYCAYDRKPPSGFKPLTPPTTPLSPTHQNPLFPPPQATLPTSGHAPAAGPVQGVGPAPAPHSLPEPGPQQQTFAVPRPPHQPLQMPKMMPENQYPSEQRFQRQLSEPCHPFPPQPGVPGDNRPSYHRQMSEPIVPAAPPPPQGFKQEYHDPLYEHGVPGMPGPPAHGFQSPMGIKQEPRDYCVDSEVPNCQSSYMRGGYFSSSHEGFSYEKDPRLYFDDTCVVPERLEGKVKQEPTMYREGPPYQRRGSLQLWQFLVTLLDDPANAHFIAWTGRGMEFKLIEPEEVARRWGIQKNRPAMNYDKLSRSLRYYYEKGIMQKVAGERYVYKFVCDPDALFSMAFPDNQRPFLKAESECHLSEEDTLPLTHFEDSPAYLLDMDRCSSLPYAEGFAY
Method in brief: as §1

ELF4 = ELF4 (Homo sapiens, UniProt Q99607 1-663)
Chain of ELF4 (Q99607 whole entry): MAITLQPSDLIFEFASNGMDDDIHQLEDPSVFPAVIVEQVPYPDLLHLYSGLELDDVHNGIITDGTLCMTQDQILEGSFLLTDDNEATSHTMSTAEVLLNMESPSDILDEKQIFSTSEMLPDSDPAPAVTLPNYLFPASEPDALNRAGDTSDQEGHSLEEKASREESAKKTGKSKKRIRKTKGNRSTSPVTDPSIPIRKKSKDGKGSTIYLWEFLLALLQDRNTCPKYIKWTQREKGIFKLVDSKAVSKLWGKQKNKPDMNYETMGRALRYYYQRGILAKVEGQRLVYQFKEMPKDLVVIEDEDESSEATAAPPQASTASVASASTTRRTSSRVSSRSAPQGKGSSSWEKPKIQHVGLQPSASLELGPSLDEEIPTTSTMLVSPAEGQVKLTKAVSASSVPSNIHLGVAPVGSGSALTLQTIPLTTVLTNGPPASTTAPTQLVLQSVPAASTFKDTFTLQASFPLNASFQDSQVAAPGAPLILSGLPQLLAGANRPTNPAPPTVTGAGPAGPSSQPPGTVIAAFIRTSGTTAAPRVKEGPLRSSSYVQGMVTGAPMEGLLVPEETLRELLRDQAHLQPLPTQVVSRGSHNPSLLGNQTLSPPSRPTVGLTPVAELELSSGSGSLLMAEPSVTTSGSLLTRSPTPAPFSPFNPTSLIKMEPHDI
Method in brief: as §1

ETV1 = ETV1 (Homo sapiens, UniProt P50549 1-477)
Chain of ETV1 (P50549 whole entry): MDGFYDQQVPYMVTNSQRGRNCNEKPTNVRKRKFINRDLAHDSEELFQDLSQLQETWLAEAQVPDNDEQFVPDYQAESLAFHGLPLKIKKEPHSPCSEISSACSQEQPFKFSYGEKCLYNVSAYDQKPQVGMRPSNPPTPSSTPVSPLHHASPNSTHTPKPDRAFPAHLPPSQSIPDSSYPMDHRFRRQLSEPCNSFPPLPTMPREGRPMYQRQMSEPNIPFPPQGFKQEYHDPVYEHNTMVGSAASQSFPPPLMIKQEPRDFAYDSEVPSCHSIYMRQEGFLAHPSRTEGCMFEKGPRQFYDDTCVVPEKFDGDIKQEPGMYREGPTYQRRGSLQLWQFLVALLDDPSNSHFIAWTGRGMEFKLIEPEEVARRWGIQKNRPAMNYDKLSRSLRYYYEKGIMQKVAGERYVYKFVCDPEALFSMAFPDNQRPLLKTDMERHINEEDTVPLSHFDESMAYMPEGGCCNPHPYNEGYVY
Method in brief: as §1

ERF = biological target: T8, ERF (Homo sapiens, UniProt P50548 1-548)
T8 sequence: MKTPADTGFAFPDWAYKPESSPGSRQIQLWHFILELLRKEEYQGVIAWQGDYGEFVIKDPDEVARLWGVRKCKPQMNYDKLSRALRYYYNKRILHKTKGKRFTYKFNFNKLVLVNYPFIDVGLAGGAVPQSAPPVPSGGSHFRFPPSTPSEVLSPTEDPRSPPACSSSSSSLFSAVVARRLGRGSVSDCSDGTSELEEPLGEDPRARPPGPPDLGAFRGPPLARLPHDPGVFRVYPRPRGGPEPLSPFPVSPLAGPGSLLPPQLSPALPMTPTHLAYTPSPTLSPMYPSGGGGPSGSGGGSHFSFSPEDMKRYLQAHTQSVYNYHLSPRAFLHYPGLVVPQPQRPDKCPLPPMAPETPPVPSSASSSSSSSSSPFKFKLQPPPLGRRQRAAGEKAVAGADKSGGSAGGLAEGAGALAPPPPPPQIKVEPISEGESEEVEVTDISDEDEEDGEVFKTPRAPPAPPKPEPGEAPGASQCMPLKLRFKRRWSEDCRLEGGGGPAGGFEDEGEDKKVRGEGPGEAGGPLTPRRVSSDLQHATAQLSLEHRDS
Method in brief: as §1

ETV3L = biological target: T9, ETV3L (Homo sapiens, UniProt Q6ZN32 1-361)
T9 sequence: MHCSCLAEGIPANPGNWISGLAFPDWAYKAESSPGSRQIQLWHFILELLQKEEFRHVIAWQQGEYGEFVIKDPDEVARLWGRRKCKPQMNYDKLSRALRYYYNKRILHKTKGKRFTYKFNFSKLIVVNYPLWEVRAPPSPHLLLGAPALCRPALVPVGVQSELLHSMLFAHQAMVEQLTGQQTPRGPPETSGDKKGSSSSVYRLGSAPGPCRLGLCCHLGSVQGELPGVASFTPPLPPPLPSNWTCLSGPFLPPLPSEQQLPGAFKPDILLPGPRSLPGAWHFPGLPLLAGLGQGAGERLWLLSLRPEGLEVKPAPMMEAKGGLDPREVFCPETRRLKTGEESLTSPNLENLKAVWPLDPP
Method in brief: as §1

ETS2 = biological target: T10, ETS2 (Homo sapiens, UniProt P15036 1-469)
T10 sequence: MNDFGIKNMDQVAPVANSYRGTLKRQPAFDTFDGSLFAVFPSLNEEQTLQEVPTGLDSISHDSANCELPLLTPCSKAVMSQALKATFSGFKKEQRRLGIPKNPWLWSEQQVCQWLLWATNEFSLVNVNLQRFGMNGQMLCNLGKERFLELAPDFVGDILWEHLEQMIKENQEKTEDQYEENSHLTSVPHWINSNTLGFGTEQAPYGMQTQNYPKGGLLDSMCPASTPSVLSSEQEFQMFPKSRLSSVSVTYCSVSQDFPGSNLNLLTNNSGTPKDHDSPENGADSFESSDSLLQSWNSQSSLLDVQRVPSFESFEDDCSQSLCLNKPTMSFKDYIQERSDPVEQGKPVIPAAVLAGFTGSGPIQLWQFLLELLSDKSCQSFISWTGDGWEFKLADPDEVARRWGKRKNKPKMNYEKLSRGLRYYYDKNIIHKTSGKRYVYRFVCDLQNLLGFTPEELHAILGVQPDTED
Method in brief: as §1

SPDEF = biological target: T11, SPDEF (Homo sapiens, UniProt O95238 1-335)
T11 sequence: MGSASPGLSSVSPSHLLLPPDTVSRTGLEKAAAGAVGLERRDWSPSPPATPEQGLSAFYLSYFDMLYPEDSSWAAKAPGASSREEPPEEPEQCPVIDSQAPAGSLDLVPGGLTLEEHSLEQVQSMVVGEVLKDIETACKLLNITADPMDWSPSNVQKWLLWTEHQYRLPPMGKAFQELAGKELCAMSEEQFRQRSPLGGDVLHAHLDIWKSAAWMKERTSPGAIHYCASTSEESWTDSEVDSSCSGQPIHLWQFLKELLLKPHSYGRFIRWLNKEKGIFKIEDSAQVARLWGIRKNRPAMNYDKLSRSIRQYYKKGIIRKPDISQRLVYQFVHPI
Method in brief: as §1

ETV3 = biological target: T12, ETV3 (Homo sapiens, UniProt P41162-2 1-143)
T12 sequence: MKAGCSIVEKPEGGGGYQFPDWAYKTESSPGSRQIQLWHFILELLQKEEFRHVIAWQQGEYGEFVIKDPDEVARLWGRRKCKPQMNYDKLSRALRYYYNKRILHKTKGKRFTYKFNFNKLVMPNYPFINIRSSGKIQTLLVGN
Method in brief: as §1

GCAATT
binding signal (FLI1): 1.17 fold enrichment (6-mer frequency, TF over GST control)
binding signal (ELK1): 1.15 fold enrichment (6-mer frequency, TF over GST control)
binding signal (GABPA): 1.14 fold enrichment (6-mer frequency, TF over GST control)
binding signal (ERG): 1.02 fold enrichment (6-mer frequency, TF over GST control)
binding signal (ELF1): 1.06 fold enrichment (6-mer frequency, TF over GST control)
binding signal (EHF): 1.09 fold enrichment (6-mer frequency, TF over GST control)
binding signal (SPI1): 1.23 fold enrichment (6-mer frequency, TF over GST control)
binding signal (SPIB): 1.21 fold enrichment (6-mer frequency, TF over GST control)
binding signal (ELK3): 1.05 fold enrichment (6-mer frequency, TF over GST control)
binding signal (FEV): 1.14 fold enrichment (6-mer frequency, TF over GST control)
binding signal (ETV5): 1.12 fold enrichment (6-mer frequency, TF over GST control)
binding signal (ELF4): 1.12 fold enrichment (6-mer frequency, TF over GST control)
binding signal (ETV1): 1.06 fold enrichment (6-mer frequency, TF over GST control)
binding signal (ERF): 1.2 fold enrichment (6-mer frequency, TF over GST control)
binding signal (ETV3L): 1.08 fold enrichment (6-mer frequency, TF over GST control)
binding signal (ETS2): 1.09 fold enrichment (6-mer frequency, TF over GST control)
binding signal (SPDEF): 1.06 fold enrichment (6-mer frequency, TF over GST control)
binding signal (ETV3): 1.18 fold enrichment (6-mer frequency, TF over GST control)
